The nature of assay [1]: Quantitative High-Throughput drug screen in 47 multiple myeloma cell lines against the NCATS MIPE library collection: MMM1_PLB cell viability assay (AID 1918976). Also: nearly all actives have a fitted effect of over 35% in size. In short, it runs like this: (§1)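 ATP-based luminescence (CellTiter-Glo, 5 min RT incubation) quantified surviving cells following two days' treatment with MIPE 4.0 agents at 37 °C, 5% CO2.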
Assay [2] can be described thus: Quantitative High-Throughput drug screen in 47 multiple myeloma cell lines against the NCATS MIPE library collection: OCIMY1_PLB cell viability assay (AID 1918979). Also: nearly all actives have a fitted effect of over 35% in size.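 As to viability: 100% = DMSO-only wells and 0% = cell-free media-only wells.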 The essentials: as §1
A short description of assay [3]: Quantitative High-Throughput drug screen in 47 multiple myeloma cell lines against the NCATS MIPE library collection: MM1S_ATCC cell viability assay (AID 1918980). Also: nearly all actives have a fitted effect of over 45% in size.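 As to viability (% of control): 100% = wells with DMSO only and 0% = wells with media only.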 In short, it runs like this:
as §1

The nature of assay [4]: Quantitative High-Throughput drug screen in 47 multiple myeloma cell lines against the NCATS MIPE library collection: MM1R_ATCC cell viability assay (AID 1918981). Also: nearly all actives have a fitted effect of over 35% in size. In short, it runs like this: as §1
Assay [5] in a line: Quantitative High-Throughput drug screen in 47 multiple myeloma cell lines against the NCATS MIPE library collection: LP1_DSMZ cell viability assay (AID 1918982). Also: nearly all actives have a fitted effect of over 35% in size. The essentials: as §1
A short description of assay [6]: Quantitative High-Throughput drug screen in 47 multiple myeloma cell lines against the NCATS MIPE library collection: OCIMY7_PLB cell viability assay (AID 1918987). Also: nearly all actives have a fitted effect of over 65% in size. As to conditions: OCI-MY7 myeloma viability, CellTiter-Glo ATP, 48 h; viability (% of DMSO): at 45.8 µM (top of the series). In short, it runs like this: as §1
On the technique in general: ATP-based viability assays read luminescence as a measure of living cells.

Assay [7] in a line: Quantitative High-Throughput drug screen in 47 multiple myeloma cell lines against the NCATS MIPE library collection: OCIMY5_PLB cell viability assay (AID 1918988). Also: nearly all actives have a fitted effect of over 65% in size. In short, it runs like this:
as §1

Assay [8] can be described thus: Quantitative High-Throughput drug screen in 47 multiple myeloma cell lines against the NCATS MIPE library collection: OPM1_PLB cell viability assay (AID 1918989). Also: nearly all actives have a fitted effect of over 40% in size.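 As to viability (% of control): 100% = DMSO-only wells and 0% = media-only wells.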 The essentials: as §1
Assay [9] can be described thus: Quantitative High-Throughput drug screen in 47 multiple myeloma cell lines against the NCATS MIPE library collection: XG6_PLB cell viability assay (AID 1919865). Also: nearly all actives have a fitted effect of over 40% in size.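 As to viability (% of control): 100% = DMSO-only wells and 0% = media-only wells.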 In short, it runs like this: as §1
The nature of assay [10]: Quantitative High-Throughput drug screen in 47 multiple myeloma cell lines against the NCATS MIPE library collection: XG1_PLB cell viability assay (AID 1919866). Also: nearly all actives have a fitted effect of over 35% in size. In short, it runs like this: as §1
The nature of assay [11]: Quantitative High-Throughput drug screen in 47 multiple myeloma cell lines against the NCATS MIPE library collection: MOLP8_DSMZ cell viability assay (AID 1918977). Also: nearly all actives have a fitted effect of over 45% in size.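 As to viability (% of control): 100% = DMSO-only wells and 0% = media-only wells without cells.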 The essentials: as §1
Assay [12] in a line: Quantitative High-Throughput drug screen in 47 multiple myeloma cell lines against the NCATS MIPE library collection: NCIH929_DSMZ cell viability assay (AID 1918978). Also: nearly all actives have a fitted effect of over 35% in size. The essentials: as §1
A short description of assay [13]: Quantitative High-Throughput drug screen in 47 multiple myeloma cell lines against the NCATS MIPE library collection: KMS28PE_JCRB cell viability assay (AID 1918983). Also: nearly all actives have a fitted effect of over 35% in size. The essentials:
as §1

A short description of assay [14]: Quantitative High-Throughput drug screen in 47 multiple myeloma cell lines against the NCATS MIPE library collection: KMS34_JCRB cell viability assay (AID 1918985). Also: nearly all actives have a fitted effect of over 40% in size. In short, it runs like this: as §1
Assay [15] in a line: Quantitative High-Throughput drug screen in 47 multiple myeloma cell lines against the NCATS MIPE library collection: U266_ATCC cell viability assay (AID 1919864). Also: nearly all actives have a fitted effect of over 35% in size. In short, it runs like this:
as §1

Assay [16] is described as follows: Quantitative High-Throughput drug screen in 47 multiple myeloma cell lines against the NCATS MIPE library collection: SKMM1_PLB cell viability assay (AID 1919863). Also: nearly all actives have a fitted effect of over 35% in size. As to conditions: SKMM1 myeloma viability, CellTiter-Glo ATP, 48 h; viability: stronger effect = lower value. The essentials: as §1
Assay [17] is described as follows: Quantitative High-Throughput drug screen in 47 multiple myeloma cell lines against the NCATS MIPE library collection: L363_DSMZ cell viability assay (AID 1918984). Also: nearly all actives have a fitted effect of over 40% in size. As to conditions: L363 myeloma viability, CellTiter-Glo ATP luminescence, 48 h; viability (% of control): at 45.8 µM (top of the series). In short, it runs like this:
as §1

Results filed as inconclusive are left out. Values without a mark were called inactive. The source made the active and inactive calls. Calls follow the shape of the dose curve; as a rule, active = well fitted curve in the direction sought with a large enough effect; inconclusive = small, poorly fitted or top-dose-only effect, or another doubt; inactive = no such curve, though single readings can be large; an effect the other way counts as inactive or inconclusive.
Potency is read from the fitted curve at half-maximal effect.

Regarding `Cn1cc(-c2ccc3nnc(Sc4ccc5ncccc5c4)n3n2)cn1`, the Potency was 16.6 µM (active) in assay [1]; 4.18 µM (active) in assay [3]; 23.5 µM (active) in [4]; 0.001 µM (active) in [5]; 13.2 µM (active) in [7]; 26.4 µM (active) in assay [9]. In addition, the Potency in assay [10] was 26.4 µM (active). Moreover, the Potency entry in [2], in [6] and in [8] was “inactive” each time.

As to `CCCCC[C@H](O)C=C[C@H]1[C@H](O)CC(=O)[C@H]1CC=CCCCC(=O)O`, the Potency in [11] is 16.6 µM (active); in [12], 16.6 µM (active); in assay [14] it was 0.0148 µM (active); in assay [8], 18.7 µM (active); in assay [15], 18.7 µM (active); in [9] it was 20.9 µM (active). Further, the Potency result in assay [2], in [4], in assay [5] and in [13] was “inactive” in each case.

With `COc1c(C)c2c(c(O)c1CC=C(C)CCC(=O)O)C(=O)OC2`, the Potency in assay [1] is 1.18 µM (active); in assay [2], 13.2 µM (active); in assay [4], 11.8 µM (active); in assay [13], 4.69 µM (active); in assay [6], 4.69 µM (active); in assay [7], 7.43 µM (active). For the same compound, the Potency in [8] was 11.8 µM (active); in assay [16] it was 5.26 µM (active); in assay [9], 3.32 µM (active).

One may read the viability as a read-out of living cells in per cent, often relative to untreated cells. Regarding `O=C(O)C1=NC(C(=O)O)CC(C=CN2c3cc(O)c(OC4OC(CO)C(O)C(O)C4O)cc3CC2C(=O)O)=C1` (stereo not drawn), the Potency in assay [1] was 23.5 µM (active). The Potency entry in [12], in [2], in assay [3], in assay [4], in [5] and in [13] was “inactive” each time. The Potency entry in [17] and in [10] was “inactive” throughout. For the same compound, in assay [16], the viability was 117%.

For `NC(=O)c1nnn(Cc2cc(Cl)c(C(=O)c3ccc(Cl)cc3)c(Cl)c2)c1N`, the Potency is 20.9 µM (active) in [1]; 18.7 µM (active) in [3]; 18.7 µM (active) in [4]; 26.4 µM (active) in assay [7]; 16.6 µM (active) in assay [15]; 18.7 µM (active) in assay [9]. For the same compound, the Potency in assay [10] is 20.9 µM (active). In addition, the Potency entry in [2] was “inactive”.

`Cc1ccc(NC(=O)c2ccc(CN3CCN(C)CC3)cc2)cc1Nc1nc(-c2cccnc2)cs1`: the Potency in assay [1] is 18.7 µM (active); in [12], 23.5 µM (active); in assay [4] it was 20.9 µM (active); in assay [13], 16.6 µM (active); in assay [17], 9.35 µM (active); in [7], 23.5 µM (active). The Potency was 9.35 µM (active) in assay [8]; 23.5 µM (active) in assay [16]; 23.5 µM (active) in assay [15]; 7.43 µM (active) in assay [9]; 13.2 µM (active) in [10].

With `CN(C)CCN(Cc1ccc(Cl)cc1)c1ccccn1`, the Potency entry in assay [2], in assay [4], in [5], in assay [17] and in assay [14] was “inactive” each time. Further, the Potency was 16.6 µM (active) in [3], 5.9 µM (active) in assay [13] and 14.8 µM (active) in [6].

With `Cc1ccc(NC(=O)c2cccc(N(C)C)c2)cc1NC(=O)c1ccc(O)cc1`, the Potency in assay [12] is 0.118 µM (active); in assay [3], 0.418 µM (active); in assay [4], 4.18 µM (active); in assay [6], 0.059 µM (active); in assay [7], 1.32 µM (active); in assay [10], 0.0469 µM (active). Moreover, the Potency entry in assay [2] and in [17] was “inactive” each time.

Regarding `CC(=O)O[C@]1(C(C)=O)CC[C@H]2[C@@H]3C=C(Cl)C4=CC(=O)[C@@H]5C[C@H]5[C@]4(C)[C@@H]3CC[C@@]21C`, the Potency in assay [12] was 9.35 µM (active); in assay [3], 7.43 µM (active); in assay [7], 23.5 µM (active); in assay [15] it was 8.33 µM (active); in assay [9] it was 4.18 µM (active); in assay [10], 7.43 µM (active). Further, in [2], the Potency result is “inactive”.

As to `CNc1nc(-c2ccc3c(N)n[nH]c3c2)cc(N2C[C@@H](C(=O)NC3CCCCC3)CC[C@@H]2C)n1`, the Potency was 1.18 µM (active) in assay [12]; 18.7 µM (active) in assay [2]; 18.7 µM (active) in assay [4]; 2.64 µM (active) in assay [5]; 20.9 µM (active) in [14]; 0.0662 µM (active) in [6]. For the same compound, the Potency in [8] is 23.5 µM (active); in assay [15] it was 16.6 µM (active); in assay [9], 20.9 µM (active); in [10], 20.9 µM (active).

In the case of `Fc1ccc(C(c2ccc(F)cc2)N2CCN(CC=Cc3ccccc3)CC2)cc1`, the Potency in assay [12] is 18.7 µM (active); in [5] it was 16.6 µM (active); in assay [7], 14.8 µM (active); in assay [9], 7.43 µM (active); in assay [10], 9.35 µM (active). Further, the Potency result in assay [2], in assay [13], in assay [17], in assay [14], in [8] and in [15] was “inactive” each time. For the same compound, the viability in assay [16] is 107%.

As to `O=C1CCCC(=O)C1C(=O)c1ccc(C(F)(F)F)cc1[N+](=O)[O-]`, the Potency result in assay [12], in [2], in assay [4], in assay [5], in [13] and in assay [17] was “inactive” throughout. Also, the Potency result in assay [6], in assay [8] and in [9] was “inactive” in each case. Moreover, the Potency in assay [3] was 18.7 µM (active); in assay [15], 20.9 µM (active).

For the compound `COc1cc(CNC(=O)CCCCC=CC(C)C)ccc1O`, the Potency result in [2], in [3], in assay [4], in assay [5], in assay [7] and in assay [8] was “inactive” throughout. The Potency result in assay [15] and in [10] was “inactive” each time. The viability in assay [16] was 120%. Also, the Potency in assay [9] is 13.2 µM (active).

Consider `COc1cc([C@@H]2c3cc4c(cc3[C@@H](O[C@@H]3O[C@@H]5CO[C@@H](C)O[C@@H]5[C@H](O)[C@@H]3O)[C@H]3COC(=O)[C@H]23)OCO4)cc(OC)c1O`, for which the Potency result in assay [11] and in [2] was “inactive” in each case. The Potency in assay [3] is 0.264 µM (active); in [4], 0.372 µM (active); in assay [14], 4.18 µM (active); in [7] it was 14.8 µM (active); in [8] it was 14.8 µM (active).

For `C[C@@H]1CCO[C@H]2Cn3cc(C(=O)NCc4ccc(F)cc4F)c(=O)c(O)c3C(=O)N12`, the Potency entry in [2] is “inactive”. The Potency was 23.5 µM (active) in assay [4]; 23.5 µM (active) in [13]; 20.9 µM (active) in [7]; 26.4 µM (active) in assay [16]; 26.4 µM (active) in assay [10]. Moreover, the viability (% of control) in [17] is 92.8% (active).

`NC[C@H]1O[C@H](O[C@@H]2[C@@H](O)[C@@H](O[C@H]3O[C@H](CO)[C@@H](O)[C@H](N)[C@@H]3O)[C@H](N)C[C@@H]2N)[C@H](O)[C@@H](O)[C@H]1O`: the Potency entry in assay [11], in assay [2], in assay [4], in assay [13], in assay [17] and in assay [14] was “inactive” throughout. Further, the Potency result in assay [8], in [9] and in assay [10] was “inactive” throughout. The viability in [16] was 120%.

These data come from PubChem BioAssay (NCATS).
